Sampled rows, rich in hits. Any-hit rate of the full collection: about 21%.
NS1 function inh: blocks influenza NS1 protein function. Potency, µM (series often up to 46.1 µM), inactives show top-dose activity, positive = more growth. actives 0.4% (n = 270,000). AID 2326; calls by dose curve; note: potency is the fitted concentration of half-maximal effect; actives are rising curves; nearly all actives have a fitted effect of over 50% in size
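Read-out: OD600 growth recovery of NS1-expressing budding yeast. Cells grown overnight at 30C in -URA glucose medium, washed, resuspended and diluted 1:100 in 2% galactose assay medium, pH 6.0. Same strain lacking NS1 served as positive control.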
Shiga inhibitor: inhibitors of Shiga toxin in Vero cells; inhibition, % at 38.7 µM; Vero cells, Shiga toxin protein synthesis inhibition reporter; actives 9.2% (n = 290,000); in the data active = inhibition mostly above about 28%, no sharp cut-off; inactive = mostly below about 43%; note: 0% is about no effect
CHX counter: affects cycloheximide protein synthesis inhibition readout, counter-screen. cell reporter, cycloheximide protein synthesis inhibition counterscreen. max response, %. actives 12% (n = 300,000). AID 2314; in the data active = max response mostly above about 13%, no sharp cut-off; inactive = mostly below about 14%; note: read at 38.3 µM for the half of the compounds with a filed dose; 0% is about no effect
Pf growth 48h: inhibits P. falciparum growth in the first generation, 48 h. P. falciparum luciferase growth in erythrocytes, 48 h. Potency, µM (highest dose often 28.7 µM), for inactives: at the top dose activity change, negative = inhibition, actives largely listed as inhibitors. actives 5.9% (n = 310,000). AID 504832; note: potency is the fitted concentration of half-maximal effect; % is set by controls: 0 for no effect and ±100 for the full control effect
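A one-generation exposure of luciferase-tagged malaria parasites in RPMI 1640/Albumax erythrocyte culture, 37 C and 5% CO2. Inhibition is inferred from decreased luminescence after adding detection reagent.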
Sm TGR block: S. mansoni TGR enzyme inhibition; Q962Y6; actives 3% (n = 360,000); purified TGR, DTNB reduction, TNB absorbance 405 nm; Potency, µM (doses to about 114 µM), without a hit: at the top dose activity change, negative = inhibition, usual class: inhibitors; note: potency is the fitted concentration of half-maximal effect; % is set by controls: 0 for no effect and ±100 for the full control effect; nearly all actives have a fitted effect of over 60% in size
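First, TGR (20 nM dispensed) and NADPH were mixed with compound. Second, a 15 min room-temperature incubation followed. Third, further NADPH and then DTNB were added to start the reaction. Finally, TNB absorbance was monitored kinetically.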
Pf growth 96h: inhibits malaria parasite growth, 96 h; actives 6.9% (n = 320,000); P. falciparum luciferase reporter growth, 96 h; AID 504834; Potency, µM (highest dose often 28.7 µM), for inactives: at the top dose activity change, negative = inhibition, most hits filed as inhibitors; note: potency is the fitted concentration of half-maximal effect; % is set by controls: 0 for no effect and ±100 for the full control effect
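Infected RBCs, 2% Hct / 0.05% parasitemia final; luciferase-reporter P. falciparum; cpd 96 h, 37 C, 5% CO2; luciferase detection reagent; luminescence.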
The depositor's hits bear a star; ? = inconclusive; . = no result shown; [ ] = remark or other dose. Unless noted, calls come from the whole dose curve; as a rule, active = well fitted curve in the direction sought with a large enough effect; inconclusive = small, poorly fitted or top-dose-only effect, or another doubt; inactive = no such curve, though single readings can be large; an effect the other way counts as inactive or inconclusive.

SMILES	NS1 function inh	Shiga inhibitor	CHX counter	Pf growth 48h	Sm TGR block	Pf growth 96h
CCCCN(CC)Cc1ccc(CNC(=S)Nc2cccc(F)c2)o1	.	22.3	2.6	?	39.8µM*	131.1%
CCOc1ccc(S(=O)(=O)Nc2ccc(-c3ccc(N4CCCC4)nn3)cc2)cc1	.	.	.	.	1.0%	.
O=C(NCC(c1cccs1)N1CCOCC1)C1CCN(S(=O)(=O)c2cccc(C(F)(F)F)c2)CC1 (stereo not drawn)	.	.	.	?	4.5%	10.4µM*
CCc1ccc(NC(=O)NCc2ccccn2)cc1	?	46.4*	43.5*	42.9%	0.0%	120.2%
O=C1C=CC(=O)N1c1ccc(O)cc1	-101.2%	0.8	7.3	36.2%	0.891µM*	19.2%
O=C(N/N=C/C=C/c1ccccc1)c1ccccc1Br	-24.8%	40.6	26.1*	0.8%	24.3%	-17.1%
Cc1ccc(NC(=O)c2ccccc2OCC(=O)Nc2ccccc2F)cc1S(=O)(=O)N(C)C	.	.	.	9.28µM*	-0.5%	7.38µM*
Cc1ccc(S(=O)(=O)OCC(=O)O)cc1	0.0%	.	.	.	.	.
CCN(C(=O)c1sc2nc3n(c(=O)c2c1C)CCCCC3)c1ccc(OC)cc1	.	.	.	.	22.4µM*	.
COc1ccc(C[C@@H]2CN3C(=NC[C@@H]3C)N2CCNC(=O)c2ccc(C)c(Br)c2)cc1	2.2%	-13.3	-1.0	?	-15.4%	13.1µM*
Cc1cccc(NS(=O)(=O)c2ccc3c(c2)Cc2cc(S(=O)(=O)Nc4cccc(C)c4C)ccc2-3)c1C	20.6%	1.9	-1.5	9.28µM*	-6.6%	24.5%
CCCC1(C)Nc2ccccc2-c2nc3ccccc3n21 (stereo not drawn)	-59.4%	81.3*	52.8*	?	-22.6%	2.08µM*
CC(=O)Nc1ccc(NC(=O)CCCSc2nc3ccccc3s2)cc1	11.7%	23.9	18.9*	36.2%	5.4%	-19.3%
Fc1cccc(NC(=S)Nc2cccnc2)c1	-2.2%	-3.5	6.2	0.1%	17.8µM*	40.7%
O=C(NCc1ccccc1)c1cccn1-c1nnc(N2CCCC2)s1	.	.	.	.	9.0%	.
Cc1cccc(N=Nc2c(C)nn(-c3ccccc3)c2N)c1C	-4.5%	71.8*	76.8*	121.6%	6.0%	53.0%
COc1ccccc1CNC(=O)C(=O)NCC1OCCCN1S(=O)(=O)c1ccc(F)cc1C (stereo not drawn)	2.4%	2.1	1.4	-12.4%	0.4%	-29.2%
Cc1ccc(CN2CCN(Cc3ccon3)CC2CCO)cc1 (stereo not drawn)	2.8%	-24.1	-3.9	-2.3%	1.6%	10.4µM*
CCOC(=O)N1CCC2(CC1)OC(=O)C(C)=C2C(=O)NCc1cccc(OC)c1	.	.	.	.	3.2%	.
CCCC(=O)N1CCN(c2ccc(NC(=O)c3ccco3)cc2)CC1	-12.4%	10.8	8.4	35.9%	-0.7%	.
Cc1ccc(NC(=O)Cc2ccc(Cl)cc2)cc1S(=O)(=O)N1CCCCCC1	.	.	.	13.1µM*	-16.4%	?
CC(=O)c1cccc(NC(=O)NCCc2ccc(Cl)cc2)c1	0.0%	38.0*	21.2	-4.8%	-2.8%	-14.5%
CCOC(=O)c1c(C)[nH]c(C(=O)OCC(=O)N(CC(C)C)C2CCS(=O)(=O)C2)c1C (stereo not drawn)	.	.	.	?	-17.7%	?
CC(Oc1ccc2c3c(c(=O)oc2c1)CCC3)C(=O)NCc1cccnc1 (stereo not drawn)	-5.2%	-4.8	3.0	5.8%	-30.8%	?
CC(=O)c1cccc(NC(=O)C(C)OC(=O)c2cccc(S(=O)(=O)N3CCN(C)CC3)c2)c1 (stereo not drawn)	.	.	.	?	50.1µM*	?
SMILES	NS1 function inh	Shiga inhibitor	CHX counter	Pf growth 48h	Sm TGR block	Pf growth 96h
O=C(CCc1nnc2ccc(NCc3ccco3)nn12)Nc1cccc(F)c1	16.6%	-0.9	-6.8	-8.7%	-9.8%	?
O=C(O)C(c1ccccc1)N1C(=O)/C(=C/c2cccs2)SC1=S (stereo not drawn)	5.4%	-8.1	0.5	?	-17.2%	40.3%
COCCNS(=O)(=O)c1cc(-c2nn(C)c(=O)c3ccccc23)ccc1C	-3.5%	-16.1	1.7	-4.9%	-14.3%	.
O=C(CCCN1C(=O)C(c2ccccc2)Oc2cccnc21)Nc1cccc(F)c1 (stereo not drawn)	-17.6%	-1.4	17.2	10.4µM*	-16.8%	?
CCOc1ccccc1CN1CCN(Cc2cccc3nonc23)CC1CCO (stereo not drawn)	10.3%	26.1	-0.7	-15.5%	-9.7%	?
Nc1nnnn1/N=C/C(Br)=C/c1ccccc1	-63.1%	176.3*	68.4*	?	0.0%	-8.7%
ClC1(Cl)CC1Cn1cnc2ccccc21 (stereo not drawn)	.	10.4	11.2	?	5.8%	?
COc1cc(C2NC(=O)CCC2[N+](=O)[O-])c(OC)cc1Br (stereo not drawn)	2.5%	-12.8	14.2	35.0%	-9.2%	6.57µM*
Cc1cc(C)cc(NC(=O)CCN2C(=O)c3ccccc3Sc3ncccc32)c1	.	.	.	.	39.8µM*	.
N#C/C(=C\c1ccc(Cl)cc1)c1nc2ncccc2[nH]1	-23.3%	14.2	8.9	?	5.3%	?
Cc1ccc(C(=O)NNC(=O)Cn2nnc3ccccc32)cc1	-0.5%	41.1*	17.0*	14.9%	10.2%	92.2%
Cc1ccc(C)c(OCCCC(=O)O)c1	-48.9%	-6.4	-2.2	23.8%	-10.9%	.
O=[N+]([O-])/C=C/c1cn(Cc2ccccc2)c2ccccc12	-99.1%	-16.6	-9.6	?	-17.7%	0.0%
CN(C)CCSc1nnc2sc3ccccc3n12	-1.1%	25.3	10.9	9.2%	0.2%	41.2%
Cc1cccc(C(=O)Oc2ccc3ccc(O)cc3c2)c1	-1.1%	.	24.8*	-21.9%	-28.4%	?
CCC(C)(C(=O)NC1CCCC1)N(C(=O)Cc1cccs1)c1c(C)n(C)n(-c2ccccc2)c1=O (stereo not drawn)	.	-2.9	-2.4	15.6%	5.9%	?
CCCCC(=O)NC(NC(=O)CCCC)c1ccc(OCC(C)C)c(OC)c1	-1.3%	17.9	3.3	7.3%	3.2%	-3.0%
O=C(CSc1nnc(-c2cccnc2)n1Cc1ccco1)c1ccc2ccccc2c1	-11.9%	-10.7	-0.8	-20.0%	22.4µM*	?
O=C(NCCNC1CCC(c2ccccc2)CC1)c1cccs1 (stereo not drawn)	-7.3%	-28.9	-2.2	-8.1%	-2.6%[57.1 µM]	-108.4%
CCC(=O)N1c2ccccc2C(C)(c2ccccc2)CC1(C)C (stereo not drawn)	.	.	.	.	2.2%	.
CCc1cc2c(CN3CCN(CCO)CC3)cc(=O)oc2cc1O	-0.7%	19.7	2.2	13.1µM*	3.2%	?
CCOc1ccc(C(=O)Nc2ccc3c(c2)OCCO3)cc1Br	.	.	.	.	0.8%	.
COC(=O)c1c(C)oc2c1cc(NS(=O)(=O)c1ccc(C(=O)O)cc1)c1ccccc12	-18.8%	-7.3	1.4	34.1%	50.1µM*	?
C=CCc1ccccc1OCC(O)Cn1ccnc1C (stereo not drawn)	1.0%	22.1	-2.1	-6.2%	-19.4%	1.47µM*
COc1cccc(CNC(=O)Cn2c(SCC(=O)Nc3ccc(F)cc3)nc3ccccc32)c1	.	.	.	.	-1.3%	.

Screening data (PubChem)
